The source of these data is PubChem BioAssay (NCATS).

Each structure is given as a SMILES string. Unmarked numbers belong to inactive results. Records with an inconclusive call do not appear. Calls of active or inactive are those of the source. Calls follow the shape of the dose curve; as a rule, active = well fitted curve in the direction sought with a large enough effect; inconclusive = small, poorly fitted or top-dose-only effect, or another doubt; inactive = no such curve, though single readings can be large; an effect the other way counts as inactive or inconclusive.

Experiment [1] deals with Cytochrome P450 3A4 (Homo sapiens) (UniProt P08684). The experiment can be described thus: qHTS Assay for Inhibitors and Substrates of Cytochrome P450 3A4 (AID 884). Also: potency is read from the fitted curve at half-maximal effect; nearly all actives have a fitted effect of over 50% in size. The gist of the method: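 Luminescent readout of luciferin produced by CYP3A4 (20 nM) dealkylation of Luciferin-PPXE, 25 uM (its KM). NADPH-driven reaction ran 60 min at RT after 10 min compound preincubation; data scaled to 57 uM ketoconazole as 100% inhibition.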
On the technique in general: In qHTS, concentration-response curves come from the screen itself.

Experiment [2] shares this target. The experiment can be described thus: qHTS Assay for Activators of Cytochrome P450 3A4 (AID 885). Also: nearly all actives have a fitted effect of over 65% in size. The gist of the method:
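Activators are scored by enhanced luminescence from CYP3A4 conversion of luciferin-PPXE (25uM, equal to KM) to luciferin, after 60 min at RT with an NADPH-regenerating system.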

Experiment [3] in a line: Confirmation and Secondary Assay for Modulators of Hemoglobin Beta Chain Splicing at IVS2 654 locus (AID 910).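 Also: per-well total GFP intensity by laser scanning cytometry after 2-day treatment; % of control where 0% means no effect.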 The essentials:
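HeLa cells stably carrying EGFP interrupted by mutant beta-globin IVS2-654 intron (CMV-driven) were treated with compound for 2 days at 37C; corrected splicing was scored as total peak GFP intensity per well (488 nm excitation, 500-520 nm emission).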

The nature of experiment [4]: Confirmation and Secondary Assay for Modulators of Hemoglobin Beta Chain Splicing at IVS2 705 locus (AID 930).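 Also: HeLa cells stably expressing the EGFP-705 splicing reporter; GFP fluorescence per well restored by corrected splicing of the IVS2-705 intron in EGFP; % of control where 0% means no effect.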 The gist of the method:
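Per-well GFP, captured at 1 x 8 µm resolution with 488 nm excitation, served as the read-out for HeLa EGFP-705 cells incubated 2 days with test compound versus DMSO.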

Experiment [5] concerns the target Rap guanine nucleotide exchange factor 3 (Homo sapiens) (UniProt O95398). The experiment is described as follows: Confirmatory qHTS for antagonist of cAMP-regulated guanine nucleotide exchange factor 3 (EPAC1) (AID 1645880). Also: nearly all actives have a fitted effect of over 55% in size. Also: potency is read from the fitted curve at half-maximal effect.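 As to activity, negative = inhibition: plate controls were DMSO only for no effect and full effect of the ATA control for full effect.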 The settings on record: EPAC1 Rap1B-BODIPY-GDP exchange, fluorescence; activity, negative = inhibition: at 115 µM (top of the series). The gist of the method: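 Released BODIPY-GDP fluoresces less than Rap1-bound BODIPY-GDP; the signal is followed at 480/540 nm at 5-min intervals over 30 min, after 5 min at room temperature. Reactions contain 100 nM EPAC1, 250 nM RAP1B-BODIPY-GDP and 50 uM GDP; results are normalized to ATA and DMSO.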

The target is the same in experiment [6]. The experiment is described as follows: Confirmatory qHTS for agonist of cAMP-regulated guanine nucleotide exchange factor 3 (EPAC1) (AID 1645881). Also: nearly all actives have a fitted effect of over 75% in size. Also: potency is read from the fitted curve at half-maximal effect.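 As to activation: EPAC1 catalysed release of BODIPY-GDP from Rap1B seen as fluorescence loss; 100% = effect of cAMP agonist control.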
In experiment [7] the target is Rap guanine nucleotide exchange factor 4 (Homo sapiens) (UniProt Q8WZA2). The experiment is described as follows: Confirmatory qHTS for agonist of cAMP-regulated guanine nucleotide exchange factor 4 (EPAC2) (AID 1645884).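 Also: nucleotide exchange releases bodipy-GDP from Rap1 and this lowers its fluorescence; nearly all actives have a fitted effect of over 65% in size.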 Also: potency is read from the fitted curve at half-maximal effect. As to activation: % is scaled to controls: 0 for no effect and ±100 for the full control effect.
For experiment [8] the target is unchanged. The experiment is described as follows: Confirmatory qHTS for antagonist of cAMP-regulated guanine nucleotide exchange factor 4 (EPAC2) (AID 1645885). Also: nearly all actives have a fitted effect of over 25% in size. Also: potency is read from the fitted curve at half-maximal effect. As to activity change, negative = inhibition: % is scaled to controls: 0 for no effect and ±100 for the full control effect.
Experiment [9] has as its target Rap guanine nucleotide exchange factor 3 (Homo sapiens) (UniProt O95398). The experiment is described as follows: Counterscreen qHTS for antagonist of cAMP-regulated guanine nucleotide exchange factor 3 (EPAC1) (AID 1645888). Also: % of control where 0% means no effect. The essentials:
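Measured: fluorescence of BODIPY-GDP bound to Rap1B, which falls as exchange proceeds. Conditions include 50 uM competing GDP, 5 and 30 min reads, and a later cAMP challenge for antagonist detection.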

Experiment [10] concerns the target Ubiquitin carboxyl-terminal hydrolase 1 (Homo sapiens) (UniProt O94782). The experiment can be described thus: Inhibitors of USP1/UAF1: Pilot qHTS (AID 504865).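 Also: rhodamine fluorescence freed from ubiquitin-rhodamine substrate followed over time; top concentration of the series differs between compounds; % is scaled to controls: 0 for no effect and ±100 for the full control effect; nearly all actives have a fitted effect of over 35% in size.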 The gist of the method: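 Enzyme-free wells gave the negative control, while test wells held 1nM USP1/UAF1 preincubated with compound for 15 min at room temperature. Ub-Rho at 150nM final started the reaction, and fluorescence at 480/540 nm was recorded kinetically.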

Chain of Rap guanine nucleotide exchange factor 4 (Homo sapiens) (Q8WZA2 whole entry, looked up): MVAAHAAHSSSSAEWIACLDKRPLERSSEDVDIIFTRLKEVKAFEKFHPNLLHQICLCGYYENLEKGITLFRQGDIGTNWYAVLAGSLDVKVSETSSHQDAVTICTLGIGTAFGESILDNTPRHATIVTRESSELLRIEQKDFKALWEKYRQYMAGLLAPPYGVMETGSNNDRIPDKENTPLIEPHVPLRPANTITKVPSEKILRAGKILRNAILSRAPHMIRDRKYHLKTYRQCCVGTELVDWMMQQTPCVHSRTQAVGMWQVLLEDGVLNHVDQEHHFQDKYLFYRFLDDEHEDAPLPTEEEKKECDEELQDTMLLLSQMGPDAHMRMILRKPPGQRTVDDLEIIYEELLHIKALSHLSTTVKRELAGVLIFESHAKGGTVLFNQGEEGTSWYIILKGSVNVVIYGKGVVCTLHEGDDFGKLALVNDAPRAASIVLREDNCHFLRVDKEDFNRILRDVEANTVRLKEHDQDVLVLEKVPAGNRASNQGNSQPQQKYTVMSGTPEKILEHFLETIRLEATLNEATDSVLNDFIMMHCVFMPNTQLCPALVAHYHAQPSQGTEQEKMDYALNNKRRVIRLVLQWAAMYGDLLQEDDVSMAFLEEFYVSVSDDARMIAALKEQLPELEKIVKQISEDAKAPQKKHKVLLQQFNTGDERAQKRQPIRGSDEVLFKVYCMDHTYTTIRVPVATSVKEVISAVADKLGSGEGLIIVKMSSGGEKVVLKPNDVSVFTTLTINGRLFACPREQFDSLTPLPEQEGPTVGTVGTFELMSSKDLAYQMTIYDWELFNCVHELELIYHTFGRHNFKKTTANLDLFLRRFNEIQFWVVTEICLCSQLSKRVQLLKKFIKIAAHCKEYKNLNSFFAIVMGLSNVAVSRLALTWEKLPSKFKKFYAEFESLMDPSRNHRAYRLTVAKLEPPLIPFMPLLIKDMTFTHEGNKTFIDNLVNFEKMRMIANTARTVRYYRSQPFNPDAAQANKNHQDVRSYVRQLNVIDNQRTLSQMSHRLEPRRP
Chain of Rap guanine nucleotide exchange factor 3 (Homo sapiens) (O95398 whole entry, looked up): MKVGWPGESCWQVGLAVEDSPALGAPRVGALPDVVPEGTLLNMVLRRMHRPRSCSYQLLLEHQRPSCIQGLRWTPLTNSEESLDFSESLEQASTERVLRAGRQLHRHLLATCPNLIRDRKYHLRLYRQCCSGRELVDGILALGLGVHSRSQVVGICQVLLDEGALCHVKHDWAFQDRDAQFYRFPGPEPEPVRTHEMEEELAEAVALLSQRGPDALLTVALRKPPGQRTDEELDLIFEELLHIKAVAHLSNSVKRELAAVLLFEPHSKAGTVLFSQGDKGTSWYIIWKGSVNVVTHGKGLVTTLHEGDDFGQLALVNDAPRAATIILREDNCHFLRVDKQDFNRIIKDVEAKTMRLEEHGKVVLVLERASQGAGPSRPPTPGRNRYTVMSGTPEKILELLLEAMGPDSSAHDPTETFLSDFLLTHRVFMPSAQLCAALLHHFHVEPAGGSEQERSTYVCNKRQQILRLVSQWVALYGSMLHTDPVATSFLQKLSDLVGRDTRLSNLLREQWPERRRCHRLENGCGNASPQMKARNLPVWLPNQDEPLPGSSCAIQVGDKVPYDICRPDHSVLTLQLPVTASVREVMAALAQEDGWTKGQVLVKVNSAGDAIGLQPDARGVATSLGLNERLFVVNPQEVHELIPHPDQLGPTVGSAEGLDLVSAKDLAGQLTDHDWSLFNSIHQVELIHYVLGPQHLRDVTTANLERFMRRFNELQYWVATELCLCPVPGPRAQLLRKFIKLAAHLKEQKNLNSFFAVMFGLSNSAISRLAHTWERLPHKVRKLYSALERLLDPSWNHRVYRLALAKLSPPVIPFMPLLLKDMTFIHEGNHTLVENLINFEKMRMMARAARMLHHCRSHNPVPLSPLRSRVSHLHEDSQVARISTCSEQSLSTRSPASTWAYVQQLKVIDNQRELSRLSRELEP
Chain of Cytochrome P450 3A4 (Homo sapiens) (P08684 whole entry, looked up): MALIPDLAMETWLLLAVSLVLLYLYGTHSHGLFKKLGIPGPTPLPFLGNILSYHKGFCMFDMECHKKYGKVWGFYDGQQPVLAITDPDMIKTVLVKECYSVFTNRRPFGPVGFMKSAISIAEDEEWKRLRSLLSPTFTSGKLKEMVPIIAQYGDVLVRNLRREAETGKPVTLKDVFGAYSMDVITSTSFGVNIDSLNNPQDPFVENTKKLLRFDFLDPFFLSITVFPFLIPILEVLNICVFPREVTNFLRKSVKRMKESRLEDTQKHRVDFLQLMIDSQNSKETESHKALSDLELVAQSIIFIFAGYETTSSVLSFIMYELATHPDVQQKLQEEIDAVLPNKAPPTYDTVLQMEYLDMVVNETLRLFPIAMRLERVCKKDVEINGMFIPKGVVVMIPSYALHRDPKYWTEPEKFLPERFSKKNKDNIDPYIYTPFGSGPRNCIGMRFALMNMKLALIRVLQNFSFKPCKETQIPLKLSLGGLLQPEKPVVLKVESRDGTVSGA
Chain of Ubiquitin carboxyl-terminal hydrolase 1 (Homo sapiens) (O94782 whole entry, looked up): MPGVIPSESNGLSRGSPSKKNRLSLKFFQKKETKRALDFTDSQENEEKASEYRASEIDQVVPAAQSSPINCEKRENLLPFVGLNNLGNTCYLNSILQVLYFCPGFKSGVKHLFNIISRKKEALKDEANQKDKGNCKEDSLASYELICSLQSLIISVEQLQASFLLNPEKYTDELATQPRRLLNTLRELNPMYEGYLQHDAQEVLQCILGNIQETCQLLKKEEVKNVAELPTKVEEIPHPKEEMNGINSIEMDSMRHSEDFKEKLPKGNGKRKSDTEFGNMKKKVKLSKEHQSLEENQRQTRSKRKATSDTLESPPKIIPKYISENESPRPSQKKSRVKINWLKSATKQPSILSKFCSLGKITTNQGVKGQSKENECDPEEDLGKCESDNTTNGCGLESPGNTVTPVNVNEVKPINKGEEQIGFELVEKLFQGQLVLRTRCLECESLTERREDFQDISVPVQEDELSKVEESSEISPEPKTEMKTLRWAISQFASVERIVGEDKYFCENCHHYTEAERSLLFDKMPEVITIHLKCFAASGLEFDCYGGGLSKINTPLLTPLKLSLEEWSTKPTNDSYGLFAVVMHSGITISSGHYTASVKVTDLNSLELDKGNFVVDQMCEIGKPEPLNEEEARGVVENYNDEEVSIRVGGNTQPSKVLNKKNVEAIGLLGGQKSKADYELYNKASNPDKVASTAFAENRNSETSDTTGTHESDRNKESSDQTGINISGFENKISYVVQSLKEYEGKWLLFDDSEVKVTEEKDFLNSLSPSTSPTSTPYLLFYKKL

As to `COc1cc2c(cc1OC)C1C(=O)c3ccc4c(c3OC1CO2)C=CC(C)(C)O4` (stereo not given), the Potency in experiment [1] was 31.6 µM (active). Further, in experiment [2], the compound was called inactive. The Potency result in experiment [3], in [4], in experiment [5], in experiment [6], in [7] and in experiment [8] was “inactive” in each case.

As for `Cc1cc(NC(=O)COC(=O)C(C)Oc2ccc(Cl)cc2Cl)no1` (stereo not given), the Potency result in experiment [5], in experiment [6], in experiment [7] and in [9] was “inactive” in each case.

For `CC(=O)c1ccc(N2CCN(C(=O)/C=C/c3ccc4ccccc4n3)CC2)cc1`, the Potency result in [5], in experiment [6] and in experiment [9] was “inactive” in each case. In addition, the Potency in [7] is 89.1 µM (active).

`Cc1ccc(-c2ccccc2C2=CC(=O)CC(C)(C)C2=O)cc1`: the Potency result in [5] and in [6] was “inactive” each time. Further, the activation in experiment [7] was -2.04% [at 17.1 µM, percent relative to cAMP agonist control]. Besides, in experiment [9], the activity change, negative = inhibition was 11.7% [at 30.8 µM].

As for `CC1(C)C(OC(=O)CCC(=O)O)CC[C@]2(C)C1CC[C@@]1(C)C2C(=O)C=C2[C@@H]3C[C@@](C)(C(=O)O)CC[C@]3(C)CCC21C` (stereo not given in full), the Potency entry in experiment [3], in experiment [4], in experiment [10], in experiment [5], in [6] and in experiment [7] was “inactive” in each case. Also, the Potency in experiment [8] was 15.6 µM (active).

As to `COC(=O)c1c(-c2ccc(OC)cc2)sc2ccc(OC)cc12`, the Potency entry in [5], in experiment [6], in [7] and in experiment [9] was “inactive” each time.

On to `CCc1nc2ccccc2c(C(=O)NCc2ccccc2)c1C`, for which the Potency result in experiment [5], in [6], in experiment [7] and in [9] was “inactive” each time.

In the case of `CC(C)=CCc1c(O)cc2oc3c(CC=C(C)C)c(O)c(O)c(CC=C(C)C)c3c(=O)c2c1O`, in [5], the Potency was 75.7 µM (active). In addition, the Potency entry in experiment [6], in experiment [7] and in experiment [9] was “inactive” in each case.

Regarding `Cc1ccc(CNc2cc(C)nc3nc(-c4cccc(C)c4)nn23)cc1`, the Potency entry in experiment [5], in experiment [6], in [7] and in experiment [9] was “inactive” each time.

On to `O=C(c1ccco1)N1CCn2cccc2C1c1ccccc1` (stereo not given), for which the Potency result in experiment [5], in [6], in experiment [7] and in [9] was “inactive” in each case.

Regarding `CCc1nc2c(OCc3ccc(C(F)(F)F)cc3)cccn2c1N(C)C(=O)c1ccc(OC)cc1`, the Potency entry in experiment [5] and in experiment [6] was “inactive” in each case. In addition, the activation in experiment [7] was 16% [at 17.1 µM, percent relative to cAMP agonist control]. Also, the activity change, negative = inhibition in experiment [9] is -20.8% [at 30.8 µM].

With `COC(=O)/C(=C/Nc1ccc(O)cc1)[N+](=O)[O-]`, the Potency entry in [5], in experiment [6], in experiment [7] and in experiment [9] was “inactive” each time.

Take `Cc1cc(C)c2nc(N3C(=O)C(O)=C(C(=O)c4ccco4)C3c3ccc(O)cc3)sc2c1` (stereo not given): the Potency in [5] was 37.9 µM (active). Moreover, the Potency entry in experiment [6], in experiment [7] and in experiment [9] was “inactive” in each case.

As to `Cc1noc(C)c1COc1ccccc1C(=O)NCCc1ccc(Cl)cc1`, the Potency result in experiment [5], in [6], in experiment [7] and in [9] was “inactive” each time.

For the compound `O=C(Nc1sc2c(c1C(=O)O)CCC2)c1ccccc1F`, the Potency result in experiment [5], in [6], in experiment [7] and in experiment [9] was “inactive” throughout.

As for `Cn1c(N)c(C(=O)COC(=O)C2(c3ccc(Cl)cc3)CCCC2)c(=O)n(C)c1=O`, the Potency result in experiment [5], in experiment [6], in [7] and in [9] was “inactive” in each case.

In the case of `COc1cc(/C=C2\C(=N)N3N=C(S(C)(=O)=O)SC3=NC2=O)cc(OC)c1OCCOc1ccccc1C`, in [5], the Potency was 67.5 µM (active). Moreover, the Potency entry in experiment [6], in experiment [7] and in [9] was “inactive” throughout.

As to `COc1cc(/C=C2\COC/C(=C\c3ccc(O)c(OC)c3)C2=O)ccc1O`, the Potency in [5] was 23.9 µM (active). Besides, the Potency result in experiment [6], in experiment [7] and in experiment [9] was “inactive” in each case.

Consider `CCN(CC1COc2ccccc2O1)C(=O)CN1C(=O)NC(C)(c2ccc(C)cc2)C1=O` (stereo not given), for which the Potency entry in experiment [5], in experiment [6], in experiment [7] and in [9] was “inactive” in each case.

On to `CC(=O)c1ccc(N2CCN(C(=O)c3cc(-c4cccnc4)nc4ccc(Br)cc34)CC2)cc1`, for which the Potency entry in experiment [5], in experiment [6], in [7] and in [9] was “inactive” in each case.

As for `COc1cc(OC)c2c(-c3ccccc3)cc(=O)oc2c1C(CC(=O)N1CCOCC1)c1ccc2c(c1)OCO2` (stereo not given), the Potency entry in experiment [5] and in experiment [6] was “inactive” in each case. In addition, the activation in experiment [7] was 1.13% [at 17.1 µM, percent relative to cAMP agonist control]. In addition, the activity change, negative = inhibition in [9] is -9.45% [at 30.8 µM].

Take `Cc1ccc2oc(=O)c(/C=C(\O)c3ccco3)nc2c1`: the Potency entry in [5] and in experiment [9] was “inactive” throughout. For the same compound, the figures for the Potency in [6] and in experiment [7] were 89.1 µM (active) and 100 µM (active), respectively.

As for `CCSc1nc(-c2ccccc2)nc2c1CCCC2`, the Potency result in experiment [5], in experiment [6], in [7] and in experiment [9] was “inactive” in each case.

For `CC1=CC(C)(C)N(C(=O)c2ccc(F)cc2)c2cc3c(cc21)OCO3`, the Potency entry in experiment [5], in experiment [6], in experiment [7] and in experiment [9] was “inactive” each time.

As for `COC(=O)C1=CN(c2c(C)cc(C)cc2C)C(N)=C(C#N)C1c1cccc(F)c1` (stereo not given), the Potency result in [5], in [6], in experiment [7] and in [9] was “inactive” throughout.

In the case of `O=C1CC2(CCCCC2)Oc2ccc(F)cc21`, the Potency entry in experiment [5], in [6], in experiment [7] and in [9] was “inactive” each time.

For `Cc1ccc([N+](=O)[O-])cc1NC(=O)c1ccc(-c2ccccc2)cc1`, the Potency entry in [5], in [6], in experiment [7] and in experiment [9] was “inactive” in each case.

Regarding `CCCc1nc2c3ccccc3ccn2c1CC(C)(C)C`, the Potency result in experiment [5], in [6], in experiment [7] and in experiment [9] was “inactive” each time.

Regarding `O=c1[nH]nc(CNc2ccc(O)cc2)c2ccccc12`, the Potency entry in experiment [5], in [6], in [7] and in experiment [9] was “inactive” throughout.

Take `COc1ccc(OC)c(C(=O)c2ccc(Cl)cc2)c1`: the Potency entry in [5] and in experiment [6] was “inactive” each time. Besides, the activation in experiment [7] is 8.77% [at 17.1 µM, percent relative to cAMP agonist control]. The activity change, negative = inhibition in experiment [9] is 5.43% [at 30.8 µM].

Take `Cc1ccc(CC#N)c(-c2c(CC#N)ccc(C)c2C)c1C`: the Potency entry in experiment [5], in [6], in [7] and in experiment [9] was “inactive” in each case.

In the case of `Cc1ccc(Sc2ncccc2C(=O)N(C)Cc2cccs2)c(C)c1`, the Potency entry in experiment [5], in [6], in experiment [7] and in experiment [9] was “inactive” each time.
